Experimental data taken from PubChem BioAssay (NCI).
This is part of a sample that, as a whole, favours compounds with a hit. Of some 83,000 tested, about 20% had one in any assay.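 The endpoint reported here, percent growth, reads 100 for growth as untreated, 0 for no net growth and -100 for all cells dead.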 Activity calls are given as the source filed them. The calls were made as follows: active = growth percent below 10; inactive = the rest.

system: HL-60(TB) leukemia; test: NCI-60 one-dose screen, 48 h (100 = growth as untreated, 0 = no growth, -100 = all killed); conditions: 10 µM unless noted

SMILES | growth
CS(=O)(=O)Nc1cc(-c2ccc3ncnc(Nc4ccc5[nH]ncc5c4)c3c2)cnc1Cl | 55.5% (inactive)
N#Cc1cnn(-c2nc3c(Cl)cccc3s2)c1N | 97.7% (inactive)
CCOc1ccc2nc(C)cc(Nc3ccc(Br)cc3)c2c1 | 107% (inactive)
CCCCCCCC/C=C\CCCCCCCCOc1ccc(CC(=O)NCC[N+]2(C)CCCC2)cc1 | -31.6% (active)
CCOC(=O)c1c(C)oc2ncnc(Nc3ccc(C(=O)NCCc4ccccc4)cc3)c12 | 87.7% (inactive)
c1ccc2[nH]c(-c3ccc(Nc4nc(N5CCCC5)nc5[nH]ncc45)cc3)nc2c1 | -32.8% (active)
CCCc1cc2c(cc1Br)OCO2 | 103% (inactive)
COc1cc2oc(-c3cccc(NC(=O)Nc4ccc5c(c4)OCO5)c3)cc(=O)c2c(OC)c1OC | 56.8% (inactive)
COc1ccc(/C=C2\N=C(Nc3ccccc3)N(NC(=O)c3ccccn3)C2=O)cc1 | 97.7% (inactive)
COC(=O)c1ccc(Cn2cnc3c(N)ncnc32)cc1 | 67.6% (inactive)
CN=C(N)N/N=C(\c1ccccc1)c1ccc(Br)cc1 | -52.5% (active)
O=C(Nc1ccccc1Cl)OCCN1CCOCC1 | 108% (inactive)
Cc1ccc(Nc2nnc(-c3ccc(Cl)cc3)o2)c(C)c1 | 84.2% (inactive)
COc1ccc(C(=O)c2cc(OC)c(OC)c(OC)c2)cc1/C=C/C(=O)c1ccc2c(c1)OCO2 | 27.5% (inactive)
C=C(C)CCC(C)N1CCC(N2CCC(C(=O)NCCc3ccccc3)CC2)CC1 (stereo not given) | 27.4% (inactive)
CC1=NN(c2cccc(Cl)c2)C(=O)/C1=C\c1cn(CC(O)CN2CCCCC2)c2ccccc12 (stereo not given) | 25.7% (inactive)
Nc1cc(N)c2nc(NCCc3ccc(Cl)c(Cl)c3)cnc2c1 | -74.3% (active)
OCC1OC(n2cnc3c(Cl)ncnc32)CC1O (stereo not given) | 121% (inactive)
COc1cc(/C=C/C(=O)c2ccc(NC(=O)CN3CCN(c4cc5c(cc4F)c(=O)c(C(=O)O)cn5C4CC4)CC3)cc2)cc(OC)c1OC | -33.7% (active)
COc1ccc(C2=NN(C(C)=O)C(c3c(C)nn(-c4ccccc4)c3N3CCOCC3)C2)cc1 (stereo not given) | 101% (inactive)

SMILES | growth
O=c1oc2c(cc1-c1ccc(F)cc1)C(O)Oc1ccccc1-2 (stereo not given) | 101% (inactive)
Cn1cc(Nc2nccc(-c3ccc(N4CCCC4)c(C#N)c3)n2)cn1 | -17.8% (active)
Cc1ccc(/C=C/C(=O)c2ccc(NC(=O)CSc3nc4c([nH]3)c(=O)n(C)c(=O)n4C)cc2)c(C)c1 | 94.5% (inactive)
O=[N+]([O-])c1c(O)c(Cl)cc(Cl)c1Cl | 92.1% (inactive)
COc1cc2c(cc1O)[C@@]1(C)[C@H](c3ccccc3Br)OC(=O)N1CC2 | 73.3% (inactive)
O=C1CC(c2nc3ccccc3[nH]2)CN1C1CCCCC1 (stereo not given) | 101% (inactive)
COc1ccc(C(O)c2cc3c(N)c(C(=O)Nc4cccc(Br)c4)sc3nc2C)cc1 (stereo not given) | -5.69% (active)
Cc1cc(C)c(S(=O)O)c(C)c1 | 102% (inactive)
CC1(C)C2CC=C(/C=N/NC(=O)C3CCC(=O)N3)C1C2 (stereo not given) | 101% (inactive)
COc1cc(/C=C/c2cc(/C=C/c3ccc(O)c(OC)c3)n(-c3ccccc3)c(=O)n2)ccc1O | 70.9% (inactive)
COc1cc(F)c(F)c(Nc2ccc(I)cc2F)c1NS(=O)(=O)C1(C[C@H](O)CO)CC1 | 23.9% (inactive)
CCOc1ccc(/C=N/NC(=O)c2cccc3ccccc23)cc1OCC | 100% (inactive)
O=C(N=Nc1c(O)[nH]c2ccccc12)Nc1ccc(Br)cc1 | 70.2% (inactive)
CCOC(=O)c1ccc(NC(=O)N2CC(C)OC(C)C2)cc1 (stereo not given) | 92.8% (inactive)
CC1NC(C)c2ccc3ccccc3c2O1 (stereo not given) | 99.4% (inactive)
O=S(=O)(NCCCNc1cc(-c2cn(-c3ccccc3)nc2-c2ccccc2)ccn1)c1ccc(C(F)(F)F)cc1 | 39.1% (inactive)
COc1ccc(/C=C(/c2ccccc2)[N+](=O)[O-])c(OC)c1 | 0.521% (active)
COc1ccc(/C=C2\CN(C(=O)C(Cl)Cl)C/C(=C\c3ccc(OC)c(OC)c3)C2=O)cc1OC | -11.4% (active)
COc1c2c(cc3c1C(=O)N[C@@H]1[C@@H](O)[C@@H](O)[C@H](O)C[C@@H]31)OCCO2 | 95.4% (inactive)
COc1ccc(OC)c2c1C(=O)CC2C (stereo not given) | 103% (inactive)
